Screens as filed in PubChem.
MCF10A rereplic = DNA re-replication induction in MCF 10a cells; hit rate 2.9% among 350,000; AID 624296; MCF 10A DNA re-replication, Hoechst nuclear intensity, 48 h; Potency, µM (doses to about 46.1 µM), without a hit: top-dose activity, positive = re-replication, usual class: activators; further: % of control where 0% means no effect; nearly all actives have a fitted effect of over 50% in size
KB-V1 cytotox = KB-V1 MDR subline cytotoxicity; KB-V1 MDR cells viability, CellTiter-Glo, 72 h; Potency, µM (titrated, usually from 46.1 µM), usual class: cytotoxic; hit rate 3.4% among 400,000; AID 1347076; further: on the % scale 0 is the no-effect control and ±100 the full control effect; nearly all actives have a fitted effect of over 60% in size
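KB-V1 MDR subline cells in DMEM (phenol-red free, 10% FBS) exposed to compounds in qHTS concentration series for 72 h at 37 degrees C. Viability read by CellTiter-Glo luminescence; concentration-effect curves fitted after normalization and correction.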
HT1080 IDH1KD tx = toxicity to HT-1080 IDH1 knockdown cells (counter line). Potency, µM (titrated, usually from 46.1 µM), without a hit: at the highest dose activity, negative = toxicity, most hits filed as cytotoxic. hit rate 2% among 360,000. AID 686971. HT-1080 IDH1 knockdown viability, ATP luminescence, 48 h;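 further: 0% = DMSO wells and -100% = cell-free medium wells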
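Viability of IDH1-knockdown HT-1080 fibrosarcoma cells was assessed by CellTiter-Glo after 48 h at 37 °C with titrated compound; concentration-effect curves were classified by fit quality and response size.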
SW480 rerep = inducers of DNA re-replication in SW480 colon cancer cells; hit rate 1.8% among 340,000; SW480 DNA re-replication, Hoechst DNA content imaging, 48 h; Potency, µM (titrated, usually from 46.1 µM), for inactives: top-dose re-replication activation, hits mostly activators; further: % of control where 0% means no effect; nearly all actives have a fitted effect of over 55% in size
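Image-based read-out: total Hoechst fluorescence of nuclei (405 nm excitation, 500-530 nm emission), with hits raising the fraction of high-intensity nuclei. SW480 colon cells incubated 48 hr with compounds at 37 C.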
KB-3-1 cytotox = kills parental KB-3-1 adenocarcinoma cells; AID 1347075; Potency, µM (highest dose often 46.1 µM), actives largely listed as cytotoxic; hit rate 1.4% among 400,000; KB-3-1 viability, CellTiter-Glo ATP luminescence, 72 h; further: on the % scale 0 is the no-effect control and ±100 the full control effect; nearly all actives have a fitted effect of over 60% in size
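Parental KB-3-1 viability, qHTS format: 72 h compound exposure, 37 °C; CellTiter-Glo; media-only wells and DMSO plates as controls; concentration-effect fits on corrected data.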
HT1080-NT tox = kills 2HG-producing HT-1080-NT fibrosarcoma cells; Potency, µM (highest dose often 46.1 µM), without a hit: at the highest dose activity, negative = less viability, hits mostly cytotoxic; HT-1080-NT fibrosarcoma viability, CellTiter-Glo ATP luminescence, 48 h; hit rate 1.6% among 360,000;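 further: NT is the 2HG producing partner of a matched IDH1 knockdown line; 0% = DMSO-treated cells and -100% = media-only wells without cells; nearly all actives have a fitted effect of over 55% in size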
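HT-1080-NT fibrosarcoma cells (2HG-overproducing), 750 cells/well in RPMI with 5% FBS, dosed after 2 h and incubated 48 h at 37C. CellTiter-Glo luminescence normalized to DMSO and no-cell wells; concentration-response curves fitted and classed.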
Starred values were filed as active, the others as inactive; i = inactive; ? = inconclusive; · = not tested or not shown; ! = not active in a repeat; [ ] = remark or other dose. Sampled rows, rich in hits. Any-hit rate of the full collection: about 8%. The call rests on the fitted dose curve; in most records, active means well fitted curve in the direction sought with a large enough effect; inconclusive means small, poorly fitted or top-dose-only effect, or another doubt; inactive means no such curve, though single readings can be large; an effect the other way counts as inactive or inconclusive. Potency means the concentration at half of the fitted maximal effect.

SMILES | MCF10A rereplic | KB-V1 cytotox | HT1080 IDH1KD tx | SW480 rerep | KB-3-1 cytotox | HT1080-NT tox
CCOc1cccc2sc(N(CCN(CC)CC)C(=O)c3ccco3)nc12 | · | i | · | · | i | ·
COc1ccc(-c2cc(C(=O)N3CC4(C)CC3CC(C)(C)C4)no2)cc1 (stereo not given) | 15% | i | 0% | -9% | ? | 8%
COc1ccccc1NC(=O)C(=O)NCC(c1cccnc1)N1CCc2ccccc2C1 (stereo not given) | · | i | · | · | ? | ·
Cc1nn(-c2ccccc2)c(C)c1/C=N/NC(=O)c1cc(-c2cccs2)[nH]n1 | 29% | ? | ? | 0.65µM* | 0.52µM* | ?
COc1ccc(C2CC(=O)N(CC(=O)Nc3ccc(C(C)=O)cc3)c3ccccc3S2)cc1OC (stereo not given) | · | ? | · | · | i | ·
c1cc2cc(-c3c(-c4ccc5c(c4)OCO5)noc3-c3ccsc3)ccc2[nH]1 | ? | 21µM*! | ? | -4% | ? | -26%
O=C(c1ccc(F)cc1)c1cc2ccc(O)cc2oc1=O | 10% | i | -18% | ? | i | -8%
O=C(COc1ccccc1Br)NC1CCCC1 | 25% | 16µM* | -9% | -205% | ? | -14%
COc1cc(Nc2ncc3c(n2)CCN(Cc2cc(F)cc(F)c2)C3)cc(OC)c1 | · | 8.2µM* | · | · | ? | ·
Cc1c(C(=O)N2CCCCCC2)c(S(=O)(=O)Nc2cccc(F)c2)c(C)n1C | 0% | i | 0% | -1% | i | -1%
COc1ccc(C(=O)NCCS(=O)(=O)NCc2ccc3c(c2)OCO3)cc1 | -1% | i | 8% | -3% | i | 3%
CCOc1ccc2ccccc2c1/C=N\NC(=O)OC | 13% | i | 6% | -9% | i | 15%
Cc1csc(SCc2nc3sc4c(c3c(=O)[nH]2)CCC4)n1 | 16% | 5.2µM* | 2% | -7% | i | -1%
Cn1cccc1/C=C1\Cc2ccccc2C1=O | 8% | i | 15% | 5% | i | 6%
CC(C)C(=O)NC(=S)Nc1ccc(S(=O)(=O)N(C)Cc2ccccc2)cc1 | ? | ? | 21µM* | ? | ? | ?
Cc1ccc(S(=O)(=O)N2CCN(C(=O)COC(=O)CCOc3ccc(C(C)(C)C)cc3)CC2)cc1 | 4% | i | -7% | 18µM* | i | -5%
Cc1sc(NC(=O)c2ccc(F)cc2)c(CN2CCCCCC2)c1C | 13% | ? | -8% | 14% | i | -2%
CCn1c(=O)c2c(nc(SCc3ccccn3)n2C)n(C)c1=O | -5% | 15µM* | 5% | -9% | ? | -14%
CCOc1cccc(C2C(C(=O)c3ccc(C)o3)=C(O)C(=O)N2Cc2ccccc2)c1 (stereo not given) | -24% | 8.2µM* | 15% | -6% | i | 13%
Cc1ccc(-c2nnc(CSc3nnc(COc4cccc5ccccc45)n3-c3ccccc3)o2)cc1 | 1% | 2.1µM* | ? | -114% | ? | -16%
CC(=O)c1ccc(-n2c(=O)[nH]c(=O)c3c(N)c(C(=O)c4ccc(Cl)cc4)sc32)cc1 | ? | i | 23µM* | 18µM* | i | 21µM*
CC1=Nc2ccccc2/C1=C\c1sc(Nc2ccc(C)cc2)nc1O | ? | 1.5µM* | 0.65µM* | 1.3µM* | ? | 0.92µM*
CCS(=O)(=O)CCSc1nc(-c2ccc(Br)cc2)cc(-c2ccccc2)c1C#N | · | i | · | · | i | ·
Fc1ccc(CCNc2ncnc3nc[nH]c23)cc1 | · | i | · | · | i | ·
CCN(c1cccc(C)c1)S(=O)(=O)c1ccc(-c2cc(C)no2)s1 | -6% | ? | ? | -6% | 4.6µM* | ?
SMILES | MCF10A rereplic | KB-V1 cytotox | HT1080 IDH1KD tx | SW480 rerep | KB-3-1 cytotox | HT1080-NT tox
CN(C)c1cccc(-c2cc(N3CCC(C(N)=O)CC3)ncn2)c1 | · | i | · | · | ? | ·
Cc1nc(C)c(C(=O)N/N=C/c2cc(Br)ccc2O)s1 | ? | i | 2.1µM* | ? | i | ?
Cc1cc(C)n(-c2nc(NCCC(C)C)c3c4c(sc3n2)COC(C)(C)C4)n1 | 3% | 2.3µM* | 10% | -5% | i | 19%
COc1ccccc1CCC(=O)Nc1ccc2c(c1)c(=O)n(C)n2Cc1ccc(F)cc1 | · | ? | 5.8µM* | · | 8.2µM* | 3.3µM*
FC(F)(F)c1cccc(NC(=S)Nc2cccc(NC(=S)Nc3cccc(C(F)(F)F)c3)n2)c1 | ? | ? | 23µM* | ? | ? | ?
CN(Cc1nccs1)C(=O)c1cc(COc2cccc3cnccc23)on1 | ? | i | 9.2µM* | -2% | i | 23µM*
COc1cc2[nH]c3c(N4CCN(c5ccccn5)CC4)ncnc3c2cc1OC | ? | ? | ? | -1% | i | 23µM*
CCOC(=O)c1c(NC(=O)CSc2nc3ccccc3o2)sc(C)c1C | 9% | i | -6% | 8% | i | 5%
Cn1c(=O)c(/C=C/c2ccc(F)cc2)nc2ccccc21 | ? | ? | -15% | 12µM* | ? | -6%
O=C(NNC(=O)c1cccc2ccccc12)c1ccc(Br)cc1 | 2% | i | -8% | 0% | i | -5%
CCCc1nnc(SCc2cc(=O)c3c(C)cc(C)cc3[nH]2)n1C | · | i | · | · | i | ·
CC(C)NS(=O)(=O)c1cc(C(F)(F)F)ccc1/C=C/C(=O)O | · | i | · | · | i | ·
CN1C(C(=O)Nc2ccccn2)C(=O)c2sc(Cl)cc2S1(=O)=O (stereo not given) | -3% | · | · | -10% | · | ·
O=C(NCc1ccccc1Cl)c1cccc2c1C(=O)c1ccc(-c3ccc(OC(F)(F)F)cc3)cc1S2(=O)=O | ? | ? | -18% | 2% | ? | -12%
CCOc1ccc(C(=O)N2CCN(Cc3ccccc3)CC2)cc1OCC | 1% | ? | -6% | -7% | i | -6%
COc1cc(/C=C2\CC(C(C)(C)C)C/C(=C\c3cc(OC)c(OC)c(OC)c3)C2=O)cc(OC)c1OC (stereo not given) | 3.3µM* | i | 5.8µM* | 7.3µM* | 8.2µM* | 12µM*
C=C1CC2(CC(c3ccccc3)OC(c3ccccc3)C2)OC1=O (stereo not given) | 12µM* | ? | 16µM* | ? | ? | ?
FC(F)Oc1ccc(-c2c[n+]3c(n2-c2ccccc2)CCCCC3)cc1 | 14% | i | ? | -4% | ? | ?
